Assay outcomes deposited in PubChem by National Center for Advancing Translational Sciences (NCATS).
Rows were chosen to be rich in hits. Some 0.34% of all compounds tested hit in one or more screens of this group.
PI4K2A block: blocks human PI4K2A kinase activity; 420,000 tested, 0.13% active; purified PI4K2A, ADP-Glo luminescence, 1 h; active compounds read low; Q9BTU6; activity change, negative = inhibition, % at 76.9 µM; in the data active = activity change below about -50%; inconclusive = mostly about -30% to -49%;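 also: -100% = wells without enzyme as full effect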
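PI4K2A activity was measured by ADP-Glo luminescence: enzyme (4 ug/mL stock) and phosphatidylinositol (1.2 mM stock) in Tris pH 7.5/MgCl2/EGTA/Triton X-100 buffer were reacted with ATP (300 microM stock) for one hour at ambient temperature.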
PGK inhibitor: inhibitors of T. brucei phosphoglycerate kinase; P07378; Potency, µM (series often up to 57.5 µM), without a hit: at the top dose activity change, negative = inhibition, most hits filed as inhibitors; 380,000 tested, 0.043% active; AID 602233; PGK/GAPDH coupled, Kinase-Glo luminescence, 60 min; also: potency is read from the fitted curve at half-maximal effect; % is scaled to controls: 0 for no effect and ±100 for the full control effect; nearly all actives have a fitted effect of over 60% in size
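Luminescent ATP detection (Kinase-Glo Plus) follows a 60-minute room-temperature incubation, with wells lacking PGK as controls. Buffer: 100 mM TEA (pH 7.6), 5 mM MgCl2, 0.01% Tween-20. Coupling enzyme GAPDH (100 nM final) supplies unstable 1,3-BPG in-well.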
Chronic BCR inh: chronic active BCR signaling inhibition. ABC-DLBCL IkBa-CBG/CBR reporter, luminescence ratio, 4 h. Potency, µM (highest dose often 46.1 µM), inactives show at the top dose activity change, negative = inhibition, most hits filed as inhibitors. 340,000 tested, 0.05% active. AID 493014; active = well fitted inhibition curve with a large enough effect in the signal ratio, with a control signal flat, not every such curve was filed as active; inconclusive = small, poorly fitted or top-dose-only effect, or effect the other way, or a change in a side signal; the % refers to the signal ratio;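 also: potency is read from the fitted curve at half-maximal effect; plate controls were basal doxycycline-induced cells for no effect and cells given 10 µM MG132 for full effect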
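Concentration-response series (up to 46 uM) were applied to TMD8 dual-reporter cells for 4 h at 37C with doxycycline. Green/red ratio, after filter-overlap correction, defined %Activity; red signal alone was normalised to basal cells and zero luminescence.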
Pin1 inhibitor: blocks the human prolyl isomerase Pin1. Pin1 FP peptide displacement, HiFluor488, 10 min. Potency, µM (doses to about 115 µM), without a hit: at the highest dose activity, negative = inhibition, hits mostly inhibitors. 390,000 tested, 0.009% active; active = well fitted inhibition curve with a large enough effect in the polarisation, with a control signal flat, not every such curve was filed as active; inconclusive = small, poorly fitted or top-dose-only effect, or effect the other way, or a change in a side signal; inactive = no such curve, though single readings can be large or run the other way; the % refers to the polarisation; also: potency is read from the fitted curve at half-maximal effect; % is scaled to controls: 0 for no effect and ±100 for the full control effect
Target sequence (Q13526 whole entry, looked up): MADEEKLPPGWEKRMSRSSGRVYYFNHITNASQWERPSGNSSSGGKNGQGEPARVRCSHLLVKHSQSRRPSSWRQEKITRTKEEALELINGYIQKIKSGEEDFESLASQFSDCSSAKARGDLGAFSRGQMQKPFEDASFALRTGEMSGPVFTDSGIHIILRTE
Tb PFK inh-1: blocks T. brucei phosphofructokinase. O15648. 330,000 tested, 0.17% active. AID 485367. Potency, µM (highest dose often 57.5 µM), without a hit: at the top dose activity, negative = inhibition, hits mostly inhibitors. T. brucei PFK, ADP-Glo luminescence;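 also: potency is read from the fitted curve at half-maximal effect; 0% = uninhibited 1x PFK enzyme wells and -100% = no-enzyme wells; nearly all actives have a fitted effect of over 60% in size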
Target sequence (O15648 whole entry, looked up): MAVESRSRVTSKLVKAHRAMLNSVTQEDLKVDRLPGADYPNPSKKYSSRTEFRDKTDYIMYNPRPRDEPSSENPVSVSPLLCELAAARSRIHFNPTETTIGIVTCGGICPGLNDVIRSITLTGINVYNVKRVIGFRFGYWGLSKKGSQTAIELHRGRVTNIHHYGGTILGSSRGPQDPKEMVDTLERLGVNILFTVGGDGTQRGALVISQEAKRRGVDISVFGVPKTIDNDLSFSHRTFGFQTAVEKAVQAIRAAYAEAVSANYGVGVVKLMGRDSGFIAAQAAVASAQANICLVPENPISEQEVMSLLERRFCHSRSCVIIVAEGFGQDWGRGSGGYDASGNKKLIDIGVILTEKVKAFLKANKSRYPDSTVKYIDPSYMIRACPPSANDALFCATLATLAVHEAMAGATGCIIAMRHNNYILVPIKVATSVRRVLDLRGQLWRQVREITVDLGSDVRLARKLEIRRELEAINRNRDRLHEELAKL
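Compounds were pin-transferred as a titration series up to 57 uM into substrate buffer (0.5 mM F6P, 0.1 mM ATP, pH 8.0), then 1.25 nM PFK was added and reactions ran 45 min before ADP-Glo detection.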
Tb PFK KinaseGlo: Tb phosphofructokinase inhibition, orthogonal luminescence; shares compounds with Tb PFK inh-1; 1,100 tested, 47% active; Tb PFK enzyme, ATP depletion, Kinase-Glo Plus luminescence; Potency, µM (titrated, usually from 57.5 µM), for the others: at the top dose inhibition; AID 504636; calls by dose curve; also: potency is read from the fitted curve at half-maximal effect; nearly all actives have a fitted effect of over 60% in size
Tb PFK inh-2: T. brucei PFK enzyme inhibition, hit validation | shares compounds with Tb PFK inh-1 | purified T. brucei PFK, ADP-Glo luminescence, 45 min | Potency, µM (highest dose often 57.5 µM), for inactives: top-dose activity change, negative = inhibition, usual class: inhibitors | 1,100 tested, 41% active | AID 504637;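 also: potency is read from the fitted curve at half-maximal effect; plate controls were full PFK enzyme control for no effect and no enzyme control for full effect; nearly all actives have a fitted effect of over 60% in size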
* = called active by the depositor; i = inactive; ? = inconclusive; . = no result shown; [ ] = remark or other dose. Unless noted, calls follow the shape of the dose curve; as a rule, active = well fitted curve in the direction sought with a large enough effect; inconclusive = small, poorly fitted or top-dose-only effect, or another doubt; inactive = no such curve, though single readings can be large; an effect the other way counts as inactive or inconclusive.

SMILES	PI4K2A block	PGK inhibitor	Chronic BCR inh	Pin1 inhibitor	Tb PFK inh-1	Tb PFK KinaseGlo	Tb PFK inh-2
O=C1C=CC(=O)N1CCNc1ncc(C(F)(F)F)cc1Cl	20	i	?	20%	21µM*	5.4µM*	13µM*
CC(C)(N)Cc1ccccc1Cl	1	.	.	.	.	.	.
CC(C)(C)c1nnc(NS(=O)(=O)c2ccc(N)cc2)s1	-6	.	.	.	.	.	.
CC(C(O)c1ccccc1)N(C)C/C=C/c1ccccc1 (centres undefined)	3	.	.	.	.	.	.
O=C1C=C(NCc2ccc(Cl)cc2Cl)C2(CCCCC2)O1	-3	-6%[11.5 µM]	6%	-2%	11µM*	5.4µM*	17µM*
O=C(O)[C@H](O)c1ccccc1	1	.	.	.	.	.	.
NC(=O)CNC(=O)C1CCCc2c1[nH]c1ccc(Cl)cc21 (centres undefined)	9	i	1%	-15%	6µM*	2.4µM*	3.4µM*
COc1ccccc1CNC(=O)CSc1ccsc1[N+](=O)[O-]	-1	-7%	11%	-1%	-14%	.	.
Nc1ncnc2c1ncn2[C@@H]1O[C@H](COP(=O)(O)OP(=O)(O)OP(=O)(O)O)[C@@H](O)[C@H]1O	-28	-11%	?	?	?	-29%	?
C[n+]1cccc2cccc([O-])c21	?	-17%	8%	?	?	?	?
Cc1c(N2C(=O)/C(=C\c3ccccc3O)SC2=S)c(=O)n(-c2ccccc2)n1C	1	i	?	-1%	21µM*	?	-30%
CSc1ccc(NC(=O)Nc2ccc(C(=O)NCC(=O)O)cc2)cc1	2	?	5%	-3%	13µM*	8.5µM*	?
CNC(=S)N1CCN(c2ccc(Cl)c(Cl)c2)CC1	3	i	1%	-2%	27µM*	13µM*	27µM*
NNC(=O)CNc1cccc(Br)c1	0	-6%	-1%	-6%	15µM*	21µM*	?
Cc1ccc(S(=O)(=O)N2CCOCC2)cc1C(=O)OCC(=O)Nc1ccc2[nH]c(=O)[nH]c2c1	-7	i	6%	?	?	?	?
CCOc1ccccc1C(=O)Nc1ccc2c(c1)C(=O)NC2=O	-23	i	-1%	-6%	-12%	.	.
CN1CCN(C(=O)c2sc(=S)n(-c3ccccc3)c2N)CC1	-21	-4%	-3%	-10%	11µM*	3.8µM*	5.4µM*
O=C(Cn1cc([N+](=O)[O-])cn1)Nc1cccnc1	-1	2%	5%	-3%	-7%	.	.
O=C(O)c1ccccc1NS(=O)(=O)c1cccc(C(F)(F)F)c1	-3	-6%	?	6%	2%	.	.
O=C(NNC(=O)c1cc2cc3ccccc3nc2s1)c1ccc(F)cc1	-25	?	3%	27%	?	?	?
C[C@H](NC(N)=O)C(=O)Nc1ccc(N2CCOCC2)c(S(=O)(=O)Nc2ccc(Cl)cc2)c1	-1	-1%	0%	-6%	?	4.3µM*	11µM*
Cc1c(Br)c(O)c(Br)c2sc(=O)oc12	-24	3%	10%	-16%	?	14%	-28%
O=C1c2ccccc2C(=O)N1c1cnc2ccccc2c1	.	.	.	-2%	.	.	.
O=C(O)c1cccc(N(CCO)CCO)c1	1	0%	0%	-10%	2%	.	.
O=C(CSC1=NS(=O)(=O)c2ccccc2N1)c1ccccc1	1	i	?	2%	?	21µM*	?
SMILES	PI4K2A block	PGK inhibitor	Chronic BCR inh	Pin1 inhibitor	Tb PFK inh-1	Tb PFK KinaseGlo	Tb PFK inh-2
COCC(=O)Nc1cccc(Br)c1	2	8%	-5%	0%	-2%	.	.
Cc1c(C(=O)OCc2ccccc2)[nH]c2c1C(=O)CC(c1ccco1)C2 (centres undefined)	-20	?	?	-5%	?	?	?
Nc1ncnc2c1ncn2[C@@H]1O[C@H](COP(=O)(O)O)[C@@H](O)[C@H]1O	?	?	?	-6%	22%	.	.
Oc1cccc2[nH]ccc12	-1	.	.	.	.	.	.
Cc1cn([C@H]2C[C@H](F)[C@@H](CO)O2)c(=O)[nH]c1=O	-2	.	.	.	.	.	.
Fc1ccc2[nH]c3c(c2c1)CN(C(=S)NCc1ccccc1)CC3	4	-8%	?	-3%	0%	.	.
C=Cc1cc2c(s1)c1cnn(Cc3ccccc3F)c(=O)c1n2C	.	.	.	-3%	.	.	.
COc1ccccc1/C=C/C(=O)NCC(=O)N/N=C/c1ccccc1[N+](=O)[O-]	-6	-7%	?	7%	?	-32%	?
CCc1ccccc1NC(=O)CSc1ccsc1[N+](=O)[O-]	0	?	4%	2%	?	?	?
O=c1/c(=C\c2cc([N+](=O)[O-])cc([N+](=O)[O-])c2O)sc2nc3ccccc3n12	-5	?	0%	?	?	?	-7%
COC(=O)N1CCN(c2ccc(Cl)c(Cl)c2)CC1	-3	-1%	?	2%	30µM*	24µM*	30µM*
O=S(=O)(c1ccc2c(c1)OCCO2)N1CCN(S(=O)(=O)c2ccc(F)c(F)c2F)CC1	.	.	.	3%	.	.	.
Cc1ccc(C(=O)Nc2cccc([N+](=O)[O-])c2)cc1S(=O)(=O)Nc1cccc(C(=O)O)c1	-4	0%	-1%	6%	19µM*	7.6µM*	19µM*
O=C(NNC(=O)c1cc2cc3ccccc3nc2s1)c1cccc(Cl)c1	-21	?	5%	40%	?	.	.
CCn1c(=O)c(C(=O)Nc2nc3ccccc3[nH]2)c(O)c2ccccc21	-1	1%	?	0%	?	-32%	?
CCOC(=O)CNC(=O)C1CCCc2c1[nH]c1ccc(Cl)cc21 (centres undefined)	-5	-5%	-2%	-15%	-16%	.	.
NC(=S)c1cn(C2OC(CO)C(O)C2O)c2ncnc(N)c12 (centres undefined)	-11	.	?	-3%	?	?	-14%
COc1ccccc1C(=O)Nc1ccc2c(c1)C(=O)NC2=O	-13	-4%	?	51%	24µM*	19µM*	?
O=C1CC(c2ccccc2)CC2=C1C1(CCCCC1)N=C(Nc1nc3ccccc3o1)N2 (centres undefined)	.	.	.	-4%	.	.	.
Nc1ncnc2c1ccn2[C@@H]1O[C@H](CO)[C@@H](O)[C@H]1O	-10	-4%	.	0%	.	.	.
CCN(C(=O)CN1CCN(c2ccc(O)cc2)CC1)c1c(N)n(Cc2ccccc2)c(=O)[nH]c1=O	-10	-4%	6%	?	?	?	?
O=[N+]([O-])c1ccc(Cc2ccncc2)cc1	6	2%	1%	0%	?	?	30µM*
